# Screen size: about 3,200 compounds; about 300 (9.4%) showed activity. The list comes from a sample in which actives are over-represented; it also holds similar structures and randomly drawn compounds. Unmarked numbers belong to inactive results.
# Test system: A673/TR/shEF
# Experiment: cell viability (LOESS-normalised, relative to median of negative controls) (log2 ratio); higher = more viable cells (less compound effect), active = hit call of the paper (over 3 MAD below the median)
# Details: treatment time: 72 h
# In short: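 A673/TR/shEF Ewing sarcoma cells (1,500 per well, 384-well plates) were grown with or without doxycycline to induce EWS-FLI1 shRNA knockdown, starting 24 h before compounds. Library compounds at two or more concentrations, with DMSO controls, were added for three days. Cell viability was read by CellTiter-Glo luminescence on an Envision reader, then LOESS-corrected per plate, divided by the median of negative controls and log2-transformed. Hits were wells at least three median absolute deviations from the median of all screened wells.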
# [1] = 0.25 µM, library screen: screen1, EWS-FLI1 expression: high (no doxycycline)
# [2] = 0.25 µM, library screen: screen1, EWS-FLI1 expression: low (doxycycline-induced shRNA knockdown)
# [3] = 2.5 µM, library screen: screen1, EWS-FLI1 expression: high (no doxycycline)
# [4] = 2.5 µM, library screen: screen1, EWS-FLI1 expression: low (doxycycline-induced shRNA knockdown)
# [5] = 0.25 µM, library screen: screen2, EWS-FLI1 expression: high (no doxycycline)
# [6] = 0.25 µM, library screen: screen2, EWS-FLI1 expression: low (doxycycline-induced shRNA knockdown)
# [7] = 2.5 µM, library screen: screen2, EWS-FLI1 expression: high (no doxycycline)
# [8] = 2.5 µM, library screen: screen2, EWS-FLI1 expression: low (doxycycline-induced shRNA knockdown)
SMILES,cell viability (log2) [1],cell viability (log2) [2],cell viability (log2) [3],cell viability (log2) [4],cell viability (log2) [5],cell viability (log2) [6],cell viability (log2) [7],cell viability (log2) [8]
COc1ccc(C[C@H]2NC[C@H](O)[C@H]2OC(C)=O)cc1,-0.49 (active),-0.228 (active),-2.24 (active),-1.04 (active),–,–,–,–
C/C=C/c1ccc2c(c1)OCO2,0.0443,-0.0135,0.1,0.0835,–,–,–,–
CN[C@@H](Cc1c[nH]c2ccccc12)C(=O)O,0.064,0.0774,0.156,0.0411,–,–,–,–
C/C=C(/C)C(=O)O[C@H]1CC[C@@]2(C)[C@@H]3CC[C@H]4[C@]5(O)C[C@H](O)[C@@]6(O)[C@@H](CN7C[C@@H](C)CC[C@H]7[C@@]6(C)O)[C@]5(O)C[C@@]42O[C@]13O,0.0954,0.0385,0.186,-0.0784,–,–,–,–
CCCCCCCCCCCCCCCC[n+]1ccccc1,0.0178,-0.00413,-1.66 (active),-2.21 (active),–,–,–,–
C[C@]12C=CC(=O)C=C1CC[C@@H]1[C@@H]2CC[C@]2(C)C(=O)CC[C@@H]12,0.0143,0.0386,-0.0049,0.0547,–,–,–,–
CC(C)[C@H]1CN[C@H](C(=O)O)[C@H]1CC(=O)O,–,–,–,–,0.0705,0.0959,0.0874,0.0543
C[C@@H]1CC[C@H]2[C@@H](C)C(=O)O[C@@H]3OC4(C)CC[C@@H]1[C@]32OO4,0.0266,0.0821,0.0419,-0.14,–,–,–,–
C[C@@H]1O[C@@H](O[C@H]2CC[C@]3(C=O)[C@H]4CC[C@]5(C)[C@@H](C6=CC(=O)OC6)CC[C@]5(O)[C@@H]4CC[C@]3(O)C2)[C@H](O)[C@H](O)[C@H]1O,0.0221,0.0427,-3.36 (active),-3.89 (active),–,–,–,–
CC(=O)Oc1ccc(C=Cc2cc(OC(C)=O)cc(OC(C)=O)c2)cc1,0.101,0.0764,0.00309,0.228,–,–,–,–
C=CCN1CCc2cccc3c2[C@H]1Cc1ccc(O)c(O)c1-3,–,–,–,–,0.199,0.00481,0.133,0.0436
CC[C@@H](C)C(=O)O[C@H]1[C@H](O)[C@H]2[C@@H](CN3C[C@@H](C)CC[C@H]3[C@@]2(C)O)[C@@H]2C[C@]34O[C@]5(O)[C@@H](OC(=O)[C@@](C)(O)CC)CC[C@@]3(C)[C@@H]5[C@@H](OC(C)=O)[C@@H](OC(C)=O)[C@H]4[C@@]21O,-0.0817,-0.0114,0.16,-0.013,–,–,–,–
C[C@@H]1O[C@@H](O[C@H]2C[C@@H](O)[C@]3(CO)[C@H]4[C@H](O)C[C@]5(C)[C@@H](C6=CC(=O)OC6)CC[C@]5(O)[C@@H]4CC[C@]3(O)C2)[C@H](O)[C@H](O)[C@H]1O,-2.32 (active),-1.95 (active),-3.06 (active),-3.54 (active),-0.747 (active),-0.523 (active),-4.02 (active),-3.81 (active)
CC1C2Cc3ccc(O)cc3C1(C)CCN2CC1CC1 (stereo not given),–,–,–,–,0.105,0.104,0.153,0.0285
CO[C@H]1C[C@H](O[C@H]2CCC3(C=O)C4CCC5(C)C(C6=CC(=O)OC6)CCC5(O)C4CC[C@]3(O)C2)O[C@H](C)[C@H]1O (stereo not given in full),-0.95 (active),-1.15 (active),-3.9 (active),-3.2 (active),–,–,–,–
COC1C(O)C(O[C@H]2CC[C@]3(C=O)C4C(CC[C@]3(O)C2)[C@@]2(O)CC[C@H](C3=CC(=O)OC3)[C@@]2(C)C[C@H]4OC(C)=O)OC(C)C1OC(C)=O (stereo not given in full),0.109,0.146,0.0847,0.082,–,–,–,–
O.O=C1OC2(c3cc(Br)c([O-])cc3Oc3c2cc(Br)c([O-])[c]3[Hg])c2ccccc21.[Na+].[Na+] (stereo not given),0.113,0.0666,0.139,0.132,–,–,–,–
CNc1ccc2oc(C[C@@H]3OC4(CC[C@@H]3C)O[C@H](C(C)C(=O)c3ccc[nH]3)[C@H](C)C[C@H]4C)nc2c1C(=O)O (stereo not given in full),0.111,0.0323,-0.0263,-1.11,-0.082 (active),0.0959,-0.175 (active),0.1
COC[C@]12CN(C=O)[C@H]3C4[C@H](OC)[C@H]1C3([C@@H](OC)C[C@H]2O)[C@@H]1C[C@@]2(O)[C@H](OC(=O)c3ccccc3)[C@@H]1[C@]4(OC(C)=O)[C@@H](O)[C@@H]2OC,0.0391,0.0831,0.0466,0.114,–,–,–,–
CC(Cc1ccc(OCC(=O)O)cc1)NCC(O)c1cccc(Cl)c1 (stereo not given),–,–,–,–,0.122,0.143,0.229,0.136
CC1O[C@H](O[C@H]2C[C@@H](O)[C@]3(CO)C4C(O)C[C@]5(C)C(C6COC(=O)C6)CC[C@]5(O)C4CC[C@]3(O)C2)C(O)C(O)[C@H]1O (stereo not given in full),–,–,–,–,0.151,0.0734,0.15,0.134
COC1C[C@H](O[C@H]2CC[C@]3(C)C4CC[C@]5(C)[C@@H](C6=CC(=O)OC6)CC[C@]5(O)C4CC[C@]3(O)C2)OC(C)[C@H]1O (stereo not given in full),-0.209 (active),-0.262 (active),-3.79 (active),-2.17 (active),–,–,–,–
C=CCN1C[C@@H](C)N([C@H](c2ccc(C(=O)N(CC)CC)cc2)c2cccc(OC)c2)C[C@@H]1C,–,–,–,–,0.0848,0.0464,0.222,0.00445
